# Experimental data: PubChem BioAssay (NCI)
# Compounds without any hit were thinned out: in the full panel of roughly 83,000, 20% have a hit.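 Results are percent growth after 48 hours of single-concentration exposure. 100 means growth as in untreated cells, lower positive values show inhibition; negative values down to -100 show cell death.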 Activity calls are given as the source filed them. The calls were made as follows: active = growth percent below 10; inactive = the rest.
# Key:
# Test in all cases: NCI-60 one-dose screen, 48 h (100 = growth as untreated, 0 = no growth, -100 = all killed)
# Details in all cases: 10 µM unless noted
# [1] = test system: SR leukemia
# [2] = test system: RPMI-8226 leukemia
# [3] = test system: OVCAR-8 ovarian
# [4] = test system: OVCAR-5 ovarian
# [5] = test system: OVCAR-4 ovarian
# [6] = test system: SK-OV-3 ovarian
# [7] = test system: IGROV1 ovarian
# [8] = test system: OVCAR-3 ovarian
# [9] = test system: HS 578T breast
# [10] = test system: NCI/ADR-RES ovarian
# [11] = test system: T-47D breast
# [12] = test system: BT-549 breast
# [13] = test system: SW-620 colon
# [14] = test system: MCF7 breast
# [15] = test system: HCT-116 colon
# [16] = test system: HCC-2998 colon
# [17] = test system: KM12 colon
# [18] = test system: MDA-MB-435 melanoma
Structure (SMILES),growth [1],growth [2],growth [3],growth [4],growth [5],growth [6],growth [7],growth [8],growth [9],growth [10],growth [11],growth [12],growth [13],growth [14],growth [15],growth [16],growth [17],growth [18]
Clc1ccc(N2N=C(c3cccc(Nc4ccncc4)c3)CC2c2ccc3c(c2)OCO3)cc1 (stereo not drawn),6.11% (active),44.1% (inactive),26.7% (inactive),73.9% (inactive),44.7% (inactive),54.8% (inactive),20.7% (inactive),23.5% (inactive),68.9% (inactive),31.2% (inactive),82.2% (inactive),87.1% (inactive),-78.6% (active),-17.4% (active),18.4% (inactive),1.72% (active),2.3% (active),
COc1ccc(C(=O)c2cc3c(N)c(C(=O)Nc4ccc(Br)cc4)sc3nc2C)cc1,51.5% (inactive),77% (inactive),37.2% (inactive),88% (inactive),0.804% (active),62.1% (inactive),85.9% (inactive),65.4% (inactive),32.3% (inactive),70% (inactive),70.6% (inactive),78.2% (inactive),79.1% (inactive),71% (inactive),58.2% (inactive),94.7% (inactive),72% (inactive),
COc1ccc(C(=O)c2cc3c(N)c(C(=O)Nc4cccc(Cl)c4C)sc3nc2C)cc1,-27.1% (active),1.21% (active),5.92% (active),40.9% (inactive),39.2% (inactive),25.9% (inactive),24.8% (inactive),-5.77% (active),15% (inactive),8.86% (active),40.9% (inactive),36.9% (inactive),23.2% (inactive),19.4% (inactive),7.35% (active),,10.6% (inactive),
CN(C)c1ccc(-c2c(C#N)c(N)n3nc(N)c(C#N)c3c2C#N)cc1,62.1% (inactive),32.2% (inactive),83.7% (inactive),63.7% (inactive),101% (inactive),71.3% (inactive),55.7% (inactive),85.3% (inactive),93.2% (inactive),90.4% (inactive),59.5% (inactive),69.1% (inactive),112% (inactive),99.3% (inactive),99.3% (inactive),83.6% (inactive),75.4% (inactive),
CCn1cc(C2NC(=O)c3ccccc3N2)c2cccc(C)c21 (stereo not drawn),-18.2% (active),6.81% (active),7.03% (active),19.6% (inactive),25.7% (inactive),32.9% (inactive),14.4% (inactive),-44.9% (active),7.22% (active),8.25% (active),36.9% (inactive),48.7% (inactive),24.7% (inactive),16.9% (inactive),7.91% (active),,15.9% (inactive),
CCCCCCCC(=O)Nc1nc2[nH]c(CN3CCN(Cc4cccc(I)c4)CC3)c(CN3CCN(Cc4cccc(I)c4)CC3)c2c(=O)[nH]1,-43.4% (active),-22.5% (active),-49.6% (active),-66.1% (active),-89.8% (active),-69.8% (active),-74% (active),-95.8% (active),-40.9% (active),-51.1% (active),-62% (active),-4.02% (active),-73.7% (active),-93.6% (active),-100% (active),-94.6% (active),-80.5% (active),
COc1cc2c(cc1[N+](=O)[O-])-c1ccc([N+](=O)[O-])cc1/C2=N/NC(N)=S,42.6% (inactive),66.1% (inactive),51.9% (inactive),98.9% (inactive),57.6% (inactive),96.5% (inactive),47.9% (inactive),73.7% (inactive),77.3% (inactive),69.6% (inactive),57.4% (inactive),61.6% (inactive),40.6% (inactive),22.5% (inactive),33.8% (inactive),72.8% (inactive),70.5% (inactive),
Nc1c(Cl)cc([N+](=O)[O-])cc1Br,99.5% (inactive),86.8% (inactive),93.9% (inactive),103% (inactive),102% (inactive),110% (inactive),114% (inactive),102% (inactive),105% (inactive),95% (inactive),97.8% (inactive),97.5% (inactive),,99.9% (inactive),,93.7% (inactive),103% (inactive),91.4% (inactive)
O=S(=O)(NCCNc1nccc(-c2c(-c3ccc(F)c(O)c3)nc3sccn23)n1)c1ccccc1,35.8% (inactive),41% (inactive),67.6% (inactive),115% (inactive),92.8% (inactive),85.9% (inactive),68.9% (inactive),81.6% (inactive),82.1% (inactive),106% (inactive),68.8% (inactive),114% (inactive),70.4% (inactive),76.1% (inactive),34.3% (inactive),95% (inactive),71.2% (inactive),
COc1cc(COC(=O)CCCCC[P+](c2ccccc2)(c2ccccc2)c2ccccc2)c(OC)c2c1OCO2,0.217% (active),-23.1% (active),64.4% (inactive),76.9% (inactive),41.2% (inactive),76.6% (inactive),28.6% (inactive),48.7% (inactive),70.8% (inactive),104% (inactive),14.7% (inactive),55.5% (inactive),58% (inactive),47.7% (inactive),33.2% (inactive),64.9% (inactive),36.1% (inactive),
CCN(CC)CCCCCCNc1cc(OC)cc2cccnc12,-51.2% (active),-8.8% (active),20.7% (inactive),97.7% (inactive),44.6% (inactive),101% (inactive),88.8% (inactive),-44.2% (active),92.5% (inactive),82.9% (inactive),92.5% (inactive),,-64.5% (active),20% (inactive),-54.4% (active),84.1% (inactive),76% (inactive),17.8% (inactive)
N#Cc1cc(-c2nc3ccccc3s2)c(=O)n(NS(=O)(=O)c2ccc(Cl)cc2)c1N,110% (inactive),100% (inactive),110% (inactive),102% (inactive),103% (inactive),83.7% (inactive),95.5% (inactive),107% (inactive),99.7% (inactive),104% (inactive),96.6% (inactive),105% (inactive),97.7% (inactive),99.9% (inactive),98.5% (inactive),111% (inactive),102% (inactive),
CC[C@@]12C=CCN3CC[C@]4(c5cc(NC(=O)COc6cc(OCC(=O)Nc7cc8c(cc7OC)N(C)[C@H]7[C@@](O)(C(=O)OC)[C@H](OC(C)=O)[C@]9(CC)C=CCN%10CC[C@]87[C@@H]%109)cc7oc(-c8ccccc8)cc(=O)c67)c(OC)cc5N(C)[C@@H]4[C@](O)(C(=O)OC)[C@H]1OC(C)=O)[C@H]32,10.6% (inactive),8.92% (active),28.8% (inactive),30.2% (inactive),28.8% (inactive),23.5% (inactive),-70% (active),-26.8% (active),39.4% (inactive),95.5% (inactive),77.3% (inactive),,20.3% (inactive),26.1% (inactive),0.866% (active),-8.78% (active),-39.3% (active),42% (inactive)
Clc1ccc(C2CC(c3cccc(Nc4ccncc4)c3)=NN2c2ccccc2)cc1 (stereo not drawn),2.19% (active),1.08% (active),-7.33% (active),82.6% (inactive),45.5% (inactive),81.4% (inactive),25.9% (inactive),64.4% (inactive),83.9% (inactive),78.8% (inactive),58.6% (inactive),,-79.8% (active),4.93% (active),-79.6% (active),-31.5% (active),-7.31% (active),-46.1% (active)
CNC(=O)NCC1OC(n2cnc3c(NC(=O)Nc4ccccc4)ncnc32)C(O[Si](C)(C)C(C)(C)C)C1O[Si](C)(C)C(C)(C)C (stereo not drawn),-22.1% (active),20.2% (inactive),32.9% (inactive),69.2% (inactive),29.6% (inactive),77.5% (inactive),52.5% (inactive),-28.7% (active),61% (inactive),31% (inactive),13.6% (inactive),39.7% (inactive),36.4% (inactive),0.294% (active),0.332% (active),-1.37% (active),-3.66% (active),
CN1CCN(c2ccc3nc(-c4cc(C(C)(C)C)c(O)c(C(C)(C)C)c4)[nH]c3c2)CC1,-14.5% (active),-24.2% (active),94.1% (inactive),91.6% (inactive),75.9% (inactive),83.9% (inactive),88% (inactive),74.4% (inactive),71.9% (inactive),86.8% (inactive),63.2% (inactive),98.2% (inactive),14.7% (inactive),35.6% (inactive),23.3% (inactive),25.2% (inactive),16.9% (inactive),
O=C(N=Nc1c(O)[nH]c2ccc(F)cc12)c1cc2ccccc2[nH]1,95.1% (inactive),92% (inactive),97.2% (inactive),103% (inactive),99.9% (inactive),110% (inactive),79.3% (inactive),101% (inactive),101% (inactive),100% (inactive),88.2% (inactive),,105% (inactive),90.1% (inactive),93.5% (inactive),100% (inactive),102% (inactive),99.6% (inactive)
COc1ccccc1C(C[N+](=O)[O-])c1c(-c2ccccc2)[nH]c2cc(C)ccc12 (stereo not drawn),24.2% (inactive),61.5% (inactive),75.3% (inactive),89.5% (inactive),81.7% (inactive),88.6% (inactive),53.6% (inactive),76.1% (inactive),83% (inactive),50.1% (inactive),32.2% (inactive),,54.6% (inactive),55.6% (inactive),53.8% (inactive),93.6% (inactive),63.1% (inactive),13.8% (inactive)
